Test results published in PubChem BioAssay (EPA / NIEHS).
Results filed as inconclusive are left out. Calls of active or inactive are those of the source. The calls were made as follows: active = hit-call score of the fitted dose curve at least 0.9, where 1 is the maximum; inconclusive = response in the unintended direction; inactive = score below 0.9.

Assay: ACEA_ER_80hr: ACEA Biosciences xCELLigence Real-Time Cell Analysis on Estrogen Receptor Agonism for Proliferation (AID 2282667)
Conditions: T47D proliferation, impedance (xCELLigence), 80 h
Protocol: ACEA_ER is a cell-based, single-readout assay that uses T47D, a human breast cell line, with measurements taken at 80 hours after chemical dosing in a 96-well plate, although TO2 (mc0.srcf) used a 384-well plate. Differences in plate size can be ignored given data normalization.ACEA_ER_80hr is one of two assay component(s) measured or calculated from the ACEA_ER assay. It is designed to make measurements of real-time cell-growth kinetics, a form of growth reporter, as detected with electrical impedance signals by Real-Time Cell Electrode Sensor (RT-CES) technology.Data from the assay component ACEA_ER_80hr was analyzed into 1 assay endpoint. This assay endpoint, ACEA_ER_80hr_Positive, was analyzed in the positive analysis fitting direction relative to DMSO as the negative control and baseline of activity. Using a type of growth reporter, measures of the cells for gain-of-signal activity can be used to understand the signaling at the pathway-level as they relate to the gene ESR1. Furthermore, this assay endpoint can be referred to as a primary readout, because this assay has produced multiple assay endpoints where this one serves a signaling function. To generalize the intended target to other relatable targets, this assay endpoint is annotated to the nuclear receptor intended target family, where the subfamily is steroidal.
The xCELLigence system Multi-E-Plate stations were used to measure the time-dependent response to chemicals. Each compound was tested in an eight-point, 1:4 serial dilution series starting at a maximum final concentration of 100 uM. A maximum starting concentration of 0.5% DMSO was present in the 100 uM chemical samples and was diluted along with the test article dilution series. The screen was performed in biological duplicate using two separate, 96-well, E-Plates 96 for each dilution series (n = 2). Positive controls (MG132 and E2) and a negative control (assay media) were tested in quadruplicate on each testing plate. […] Reference compounds were tested with 8 concentrations with 1:5 serial dilutions. All screening was carried out by ACEA Biosciences, Inc. (San Diego, CA). T-47D cells purchased from ATCC were maintained in RPMI1640 media supplemented with 10% characterized fetal bovine serum (FBS). […] Cells were then detached and seeded in E-Plates 96 in assay medium. After overnight monitoring of growth once every hour, compounds were added to […] cells and remained in the medium until the end of the experiment. Cellular responses were then recorded once every 5 min for the first 5 h, and once every hour for an additional 100 h.

Compound | outcome | AC50
NN=C(N)N | inactive | 
OCC(O)CCl (stereo not given) | inactive | 
COC[C@H](C)N(C(=O)CCl)c1c(C)csc1C | inactive | 
Cc1cc(Cl)ccc1O[C@H](C)C(=O)O | inactive | 
CCOP(=O)(CN(CCO)CCO)OCC | inactive | 
CN(CCCC(=O)c1cccnc1)N=O | inactive | 
COP(=S)(OC)Oc1c(Cl)cc(C)cc1Cl | inactive | 
O=P(O)(O)c1ccccc1 | inactive | 
COC(=O)Cc1ccccc1 | inactive | 
O=C(NCO)NCO | inactive | 
Cl/C=C\C[N+]12CN3CN(CN(C3)C1)C2 | inactive | 
CCOC(=O)Nc1cccc(OC(=O)Nc2ccccc2)c1 | inactive | 
COP(=S)(OC)Oc1ccc(Sc2ccc(OP(=S)(OC)OC)cc2)cc1 |  | 0.0233 µM (active)
C[C@@H](Oc1ccc(Cl)cc1Cl)C(=O)O | inactive | 
CCOP(=S)(OCC)Oc1nc(Cl)c(Cl)cc1Cl | inactive | 
CC(=O)OC(c1ccccc1)C(Cl)(Cl)Cl (stereo not given) | inactive | 
CCOP(=S)(OCC)SCSP(=S)(OCC)OCC | inactive | 
O=C(Cl)c1ccc(Cl)cc1 | inactive | 
CC1CCCCC1NC(=O)Nc1ccccc1 (stereo not given) | inactive | 
COc1cc2c(cc1OC)[C@@]13CCN4CC5=CCO[C@H]6CC(=O)N2[C@H]1[C@H]6[C@H]5C[C@H]43 | inactive | 

Compound | outcome | AC50
NC(=S)Nc1ccccc1 | inactive | 
Nc1ccc(-c2ccc(N)c(Cl)c2)cc1Cl | inactive | 
COP(=O)(OC)O/C(=C\Cl)c1cc(Cl)c(Cl)cc1Cl | inactive | 
Oc1ccc(-c2ccccc2)cc1 |  | 10.5 µM (active)
COC(=O)c1sccc1S(=O)(=O)NC(=O)Nc1nc(C)nc(OC)n1 | inactive | 
COc1ccccc1OC | inactive | 
Clc1nc(Cl)nc(Cl)n1 | inactive | 
COc1cccc(C=O)c1 | inactive | 
ClCc1ccccn1 | inactive | 
CC(C)c1ccc(CO)cc1 | inactive | 
C[C@H]1O[C@@H](O[C@H]2[C@@H](O)C[C@H](O[C@H]3[C@@H](O)C[C@H](O[C@H]4CC[C@@]5(C)[C@H](CC[C@@H]6[C@@H]5CC[C@]5(C)[C@@H](C7=CC(=O)OC7)CC[C@]65O)C4)O[C@@H]3C)O[C@@H]2C)C[C@H](O)[C@@H]1O | inactive | 
COc1ccc(C=O)cc1 | inactive | 
CC1(C)CCC(Cc2ccc(Cl)cc2)C1(O)Cn1cncn1 (stereo not given) | inactive | 
Cc1ccccc1C(=O)Nc1cccc(OC(C)C)c1 | inactive | 
CC(C)=C[C@@H]1[C@@H](C(=O)OCc2coc(Cc3ccccc3)c2)C1(C)C | inactive | 
C1CCC(NC2CCCCC2)CC1 | inactive | 
N#Cc1ccccn1 | inactive | 
CC(=O)C=C(C)C |  | 10.8 µM (active)
CCCCP(CCCC)CCCC | inactive | 
CCCCCCCCCl | inactive | 
